# Assay results published in PubChem BioAssay.
# Calls of active or inactive are those of the source.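 The calls were made as follows, unless noted: active = fluorescence slope after compound addition differing from the mean of all screened samples at 99.7% confidence, in either direction; inactive = the rest.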
# Columns and labels:
# [1] = inhibitors of TNFa-induced NFkB p65 translocation, primary screen, imaging, HUVEC, MLSMR starter and 10KST1 sets (AID 438;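 active = inhibition above 20% together with a positive visual image hit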;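 also: compound added about 3h40 before a 20 min TNFalpha stimulation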;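 as to inhibition: signal is the nuclear over cytoplasmic p65 intensity ratio per well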); conditions: HUVEC TNFa-induced p65 nuclear translocation; cell count: measured here: nuclei count (cytotoxicity indicator), at 2.08 µM; inhibition: at 2 µM, stronger effect = higher value, 0% TNFa-plus-vehicle, 100% no-TNFa wells
# [2] = inhibitors of mutant huntingtin aggregation, primary screen, imaging, exon1htt(103Q)mCFP cells, high-content imaging (AID 483;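 active = visual image review flags a hit and inhibition of aggregation exceeds 20%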;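 also: compound exposure lasted 3 days before fixation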;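 as to nuclei count: percent of the per-plate median nuclei count of sample wells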); conditions: exon1htt(103Q)mCFP cell line, aggregate imaging, at 2 µM; inhibition of aggregation: stronger effect = higher value; nuclei count: measured here: cell count, toxicity
# [3] = inhibitors of E-selectin induction by TNFa, primary screen, imaging, HUVEC, immunofluorescence, MLSMR starter and 10KST1 sets (AID 487;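 active = visually confirmed hit in the image check and inhibition above 20%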;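 as to inhibition: signal is fraction of cell area covered by stained E-selectin grains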;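 as to nuclei count: 100% = median nuclei count of all wells on the same plate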); conditions: HUVEC TNFalpha-induced E-selectin immunofluorescence imaging, at 2 µM; inhibition: stronger effect = higher value; nuclei count: measured here: cell number, toxicity
# [4] = target: Voltage-gated potassium channel subunit beta-2 (Rattus norvegicus) (UniProt P62483); test: KvBeta enzyme negative modulators, primary screen, biochemical, NADPH fluorescence (AID 622;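 active = fluorescence slope higher than the sample average by over 3 SD, cut at about -0.22 in these data, passing the limit was not always enough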;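 also: slope of raw intensity against log time taken from 70 to 1610 s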); conditions: recombinant KvBeta, 4-cyanobenzaldehyde reduction, at 10 µM, stronger effect = higher value
# Voltage-gated potassium channel subunit beta-2 (Rattus norvegicus), sequence (P62483 whole entry, looked up): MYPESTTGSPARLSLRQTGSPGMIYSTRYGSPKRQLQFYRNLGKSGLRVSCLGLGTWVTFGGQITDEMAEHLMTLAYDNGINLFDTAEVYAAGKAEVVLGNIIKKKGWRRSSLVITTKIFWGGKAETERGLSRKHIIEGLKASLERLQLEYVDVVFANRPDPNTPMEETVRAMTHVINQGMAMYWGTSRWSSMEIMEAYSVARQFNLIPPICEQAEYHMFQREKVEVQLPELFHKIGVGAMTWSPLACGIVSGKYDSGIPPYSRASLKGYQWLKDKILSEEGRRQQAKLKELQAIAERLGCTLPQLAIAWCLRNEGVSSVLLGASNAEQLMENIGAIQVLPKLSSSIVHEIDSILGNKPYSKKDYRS
# [5] = target: Voltage-gated potassium channel subunit beta-2 (Rattus norvegicus) (UniProt P62483); test: KvBeta positive modulators, primary screen, biochemical, NADPH fluorescence (AID 623;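 active = NADPH fluorescence slope more negative than the mean of all samples by about 3 SD, 99.7% confidence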;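 also: fluorescence intensity change per second fitted from 20 to 320 s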); conditions: Recombinant KvBeta, NADPH fluorescence decrease slope, 10 min; at 10 µM; stronger effect = lower value
# [6] = target: Alpha-2C adrenergic receptor (Homo sapiens) (UniProt P18825); test: modulators of alpha2C/GIRK thallium flux, primary screen, cell-based, HEK293 alpha2C/GIRK1/2 (AID 624); conditions: thallium flux BTC fluorescence, at 10 µM, actives lie on both sides;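 also: slope of fluorescence ratio to pre-addition baseline per second over 15 to 24 s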
# Alpha-2C adrenergic receptor (Homo sapiens), sequence (P18825 whole entry, looked up): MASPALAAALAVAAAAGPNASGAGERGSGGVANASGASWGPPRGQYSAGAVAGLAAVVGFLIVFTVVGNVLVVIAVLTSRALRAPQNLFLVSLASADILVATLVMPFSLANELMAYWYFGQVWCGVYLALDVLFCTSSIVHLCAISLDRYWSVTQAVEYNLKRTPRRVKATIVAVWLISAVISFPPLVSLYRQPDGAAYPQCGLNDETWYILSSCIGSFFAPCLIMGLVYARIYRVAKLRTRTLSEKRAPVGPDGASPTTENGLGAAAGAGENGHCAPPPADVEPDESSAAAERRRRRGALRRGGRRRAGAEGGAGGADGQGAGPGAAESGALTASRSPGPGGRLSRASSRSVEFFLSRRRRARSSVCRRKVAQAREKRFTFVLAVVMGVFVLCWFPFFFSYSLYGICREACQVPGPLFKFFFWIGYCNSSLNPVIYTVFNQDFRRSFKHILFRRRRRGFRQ
# [7] = inhibitors of Sendai virus-induced IRF3 signaling, primary screen, TLR/RLR signaling modifier project, cell-based, Sendai virus stimulus, luciferase, 10K MLSCN set (AID 602276;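 active = inhibition at or above 50% at 10 µM; inactive = inhibition below 50%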;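 also: firefly luciferase from ISG56 promoter only with Renilla not read in this screen; 0% = Sendai virus plus DMSO and 100% = medium plus DMSO without virus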); conditions: HEK293 RL24 IRF3 luciferase reporter, at 10 µM, stronger effect = higher value
# [8] = inhibitors of poly I:C-induced TLR3 signaling, primary screen, cell-based, poly I:C stimulus, luciferase, 10K MLSCN set (AID 602277;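 active = inhibition of the reporter signal at or above 50%; inactive = inhibition below 50%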); conditions: HEK293-TLR3 RL24 IRF3 luciferase reporter, at 10 µM, stronger effect = higher value
SMILES,cell count [1],inhibition [1],inhibition of aggregation [2],nuclei count [2] [%],inhibition [3],nuclei count [3] [%],fluorescence slope [4],NADPH fluorescence slope [5],slope [6],inhibition [7],inhibition [8]
COc1cc(NC(=O)C2CCCN2S(=O)(=O)c2cccc3cccnc23)cc(OC)c1OC (stereo not drawn),667,0.6% (inactive),15.1% (inactive),77.6,-75.5% (inactive),110,-0.598 (inactive),-3.4e-05 (inactive),0.00756 (inactive),14.4% (inactive),32% (inactive)
CS(=O)(=O)N1CCN(c2ccccc2NC(=O)c2ccc(-c3ccc(Cl)cc3Cl)o2)CC1,194,-3.5% (inactive),32.9% (active),72.7,24.8% (inactive),54.7,-0.357 (inactive),2.6e-05 (inactive),0.00896 (inactive),12% (inactive),23.2% (inactive)
O=C(NC1CCCc2ccccc21)c1ccc(CNc2c(N3CCOCC3)c(=O)c2=O)cc1 (stereo not drawn),644,-3.4% (inactive),36.3% (active),51.3,-52.7% (inactive),108,-0.55 (inactive),-2.5e-06 (inactive),0.00556 (inactive),12.8% (inactive),27% (inactive)
CCOC(=O)C(C)n1cnc2c(nnn2Cc2ccc(C)cc2)c1=O (stereo not drawn),618,-3.7% (inactive),6% (inactive),91.7,-1.8% (inactive),86.9,-0.503 (inactive),-0.000137 (inactive),0.00481 (inactive),16.6% (inactive),20.1% (inactive)
O=C(Nc1ccc2c(c1)OCO2)C(c1ccc(Cl)cc1)N1CCN(C(=O)c2ccco2)CC1 (stereo not drawn),359,-2.1% (inactive),-23.2% (inactive),102,-43.9% (inactive),110,-0.47 (inactive),-3.7e-05 (inactive),0.00661 (inactive),20.6% (inactive),28.1% (inactive)
N#CCCNCC1(c2ccccc2)CCCC1,567,-9.1% (inactive),-10.6% (inactive),108,1.8% (inactive),104,-0.576 (inactive),-4.5e-05 (inactive),0.00572 (inactive),2.93% (inactive),9.79% (inactive)
CN(C)S(=O)(=O)c1ccc(/C(O)=C2/C(=O)C(=O)N(CCN3CCCCC3)C2c2cccnc2)cc1 (stereo not drawn),391,5.5% (inactive),5.7% (inactive),88.2,-68.5% (inactive),113,-0.396 (inactive),2e-05 (inactive),0.00576 (inactive),-17.9% (inactive),-24% (inactive)
CCOc1ccc(N(C(C)=O)C2C=CS(=O)(=O)C2)cc1 (stereo not drawn),610,-0.2% (inactive),-4.3% (inactive),104,-4% (inactive),139,-0.496 (inactive),-1.8e-05 (inactive),0.00613 (inactive),3.45% (inactive),19.5% (inactive)
CCOCCCNC(=O)C1CCCN(S(=O)(=O)CC)C1 (stereo not drawn),630,-36% (inactive),-6.6% (inactive),112,-3.3% (inactive),95.1,-0.408 (inactive),-4e-05 (inactive),0.00421 (inactive),15.1% (inactive),12.2% (inactive)
Cc1cccc(Cn2c(SCCN3CCCCC3)nc3c2c(=O)[nH]c(=O)n3C)c1,497,6.4% (inactive),-13.5% (inactive),82.4,1.7% (inactive),95.1,-0.442 (inactive),3.2e-05 (inactive),0.00451 (inactive),-12% (inactive),3.02% (inactive)
Cn1c(=O)oc2cc(S(=O)(=O)N3CCN(c4ccccn4)CC3)ccc21,826,8% (inactive),24.1% (inactive),116,-36.5% (inactive),117,-0.577 (inactive),-4.3e-05 (inactive),0.00702 (inactive),15% (inactive),31.2% (inactive)
CCOC(=O)N1CCN(C(=O)CSc2ncnc3ccccc23)CC1,747,-1.6% (inactive),-8.8% (inactive),120,-10.3% (inactive),115,-0.525 (inactive),-2.4e-05 (inactive),0.00632 (inactive),1.11% (inactive),-8.53% (inactive)
O=C(NCCC1=CCCCC1)C1CC(=O)N(C2CCCCCC2)C1 (stereo not drawn),645,-4.4% (inactive),-46.5% (inactive),45.9,-41.7% (inactive),126,-0.367 (inactive),-6.2e-05 (inactive),0.00623 (inactive),5.65% (inactive),27.5% (inactive)
CCOC(=O)N1CCN(S(=O)(=O)c2cc(Cl)ccc2Cl)CC1,357,5.2% (inactive),29.4% (inactive),95.3,-221% (inactive),106,-0.62 (inactive),-2.7e-05 (inactive),0.00556 (inactive),14.8% (inactive),18.5% (inactive)
COCCn1c(=N)c(C(=O)NCCc2ccccc2)cc2c(=O)n3cccc(C)c3nc21,388,4.3% (inactive),-22.7% (inactive),102,-75.7% (inactive),117,-0.0609 (inactive),4.2e-06 (inactive),0.00428 (inactive),9.73% (inactive),35.4% (inactive)
CCOC(=O)c1ccc(N2C(=O)CC(NC3CCN(C(=O)c4ccc(F)cc4)CC3)C2=O)cc1 (stereo not drawn),699,8.6% (inactive),7.9% (inactive),102,-30.3% (inactive),98.3,-0.416 (inactive),2.4e-05 (inactive),0.00425 (inactive),-1.5% (inactive),-3.21% (inactive)
CCOc1ccccc1-n1c(SCC(=O)NC2CCCC2)nnc1-c1ccoc1C,588,-9.5% (inactive),35.7% (inactive),77.1,83.6% (inactive),62.7,-0.543 (inactive),1.9e-05 (inactive),0.00524 (inactive),1.09% (inactive),11.6% (inactive)
O=S(=O)(Nc1ccccn1)c1ccc(Oc2ccccc2)cc1,248,-6.3% (inactive),0.4% (inactive),59.1,-2.9% (inactive),93.8,-0.598 (inactive),-1.6e-05 (inactive),0.0052 (inactive),16.9% (inactive),20.6% (inactive)
Cc1ccc(NC2=NCC(=O)N2c2ccc3c(c2)OCCO3)c(C)c1,463,-14.4% (inactive),-2.6% (inactive),116,-20.7% (inactive),97.3,-0.498 (inactive),-3.6e-05 (inactive),0.00458 (inactive),5.69% (inactive),7.01% (inactive)
CCOc1cc(C(=O)Nc2ncccn2)cc(OCC)c1OCC,280,6.6% (inactive),38% (active),103,-193% (inactive),100,-0.476 (inactive),-2.8e-05 (inactive),0.0062 (inactive),8.28% (inactive),27.2% (inactive)
CCOC(=O)CC12CN3CN(C1)CC(CC(=O)OCC)(C3)C2=O,596,-28.6% (inactive),7.3% (inactive),83.7,-54.7% (inactive),110,-0.497 (inactive),-2.2e-05 (inactive),0.00533 (inactive),-1.85% (inactive),25.3% (inactive)
CC(C(=O)Nc1ccccc1-c1ccccc1)N1CCOCC1 (stereo not drawn),555,-17.7% (inactive),5.4% (inactive),89.4,-27.4% (inactive),127,-0.527 (inactive),-6.7e-05 (inactive),0.00481 (inactive),3.12% (inactive),86.4% (active)
COc1ccc(NC(=O)CCS(=O)(=O)c2ccc(OC)cc2)cc1,401,-2.5% (inactive),20.3% (inactive),84.3,-24% (inactive),101,-0.539 (inactive),-8.1e-06 (inactive),0.00539 (inactive),-3.69% (inactive),-1.71% (inactive)
CC1CCCCC1NC(=O)CN1CCN(Cc2ccccc2Cl)C1=O (stereo not drawn),667,-0.2% (inactive),10.7% (inactive),64.8,-22.2% (inactive),98.9,-0.455 (inactive),-6.3e-05 (inactive),0.00454 (inactive),10.1% (inactive),20.3% (inactive)
Cc1ccc(-c2nnc(N3CCN(C(=O)CN4C(=O)c5ccccc5C4=O)CC3)c3ccccc23)cc1,375,10.2% (inactive),-15.9% (inactive),109,-158% (inactive),133,-0.468 (inactive),-5.9e-05 (inactive),0.00522 (inactive),8.25% (inactive),12.9% (inactive)
COCCN(C(=O)CCC(=O)Nc1ccccn1)C(C(=O)NC1CCCC1)c1ccc(OC)cc1 (stereo not drawn),528,-26.5% (inactive),16.1% (inactive),105,-44.5% (inactive),92,-0.395 (inactive),-9e-05 (inactive),0.00514 (inactive),1.15% (inactive),23.2% (inactive)
Clc1ccc(C2Nc3ccccc3-n3cccc32)cc1 (stereo not drawn),637,-1.6% (inactive),8.6% (inactive),109,-44.3% (inactive),104,-0.301 (inactive),2.7e-06 (inactive),0.00628 (inactive),5.43% (inactive),18.8% (inactive)
Nc1nc(-n2cnnc2)nn1-c1ccccc1,414,5.5% (inactive),-0.2% (inactive),97,-44% (inactive),118,-0.366 (inactive),-3e-05 (inactive),0.0053 (inactive),4.93% (inactive),4.43% (inactive)
